This note sets out measurements from PubChem BioAssay (NCI).

Molecules are shown by their SMILES. About 83,000 compounds went through this panel and 20% of them were active in at least one assay; those are over-represented in the sample as a whole.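 How to read the values: 0–100, growth inhibition (40 = 60% inhibited); 0, no net growth; -100 to 0, cell death (-40 = 40% of starting cells died; -100 = all dead).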 Unmarked numbers belong to inactive results. Active and inactive are the calls of the source. How the source made its calls: active means growth percent below 10; inactive means the rest.

Test systems include T-47D breast; BT-549 breast; MDA-MB-435 melanoma; SW-620 colon; MCF7 breast; HCT-116 colon; HCC-2998 colon; KM12 colon.
Holding throughout (assay): NCI-60 one-dose screen, 48 h (100 = growth as untreated, 0 = no growth, -100 = all killed)
Conditions in all cases: 10 µM unless noted

Regarding `Cc1[nH]ccc2cc3nc4ccccc4c3cc12`, the growth in the experiment with T-47D breast was 27.7%; with BT-549 breast it was 60.3%; in the experiment on MDA-MB-435 melanoma, 33.9%; in the experiment with SW-620 colon, 22.1%; in the experiment with MCF7 breast it was 7.1% (active); in the experiment with HCT-116 colon, 22%. For the same molecule, the growth with HCC-2998 colon was 33.7%; with KM12 colon, 29%.
Consider `Cc1cc2c(cc1C)[n+](Cc1ccc3ccccc3n1)cn2Cc1ccc2ccccc2n1`, for which the growth is -1.32% (active) in the experiment on T-47D breast; -45.9% (active) in the experiment on BT-549 breast; -24.5% (active) in the experiment on MDA-MB-435 melanoma; 9.34% (active) in the experiment with SW-620 colon; 7.12% (active) in the experiment on MCF7 breast; -0.984% (active) in the experiment on HCT-116 colon. The growth was 3.84% (active) with HCC-2998 colon and -7.23% (active) in the experiment with KM12 colon.
On to `COc1cnc2c(c1)C(=O)c1c-2n(CCCN2CCCC2)c(=O)c2cc(F)ccc12`, for which the growth in the experiment with T-47D breast was -4.54% (active); in the experiment with BT-549 breast it was -6.57% (active); in the experiment with MDA-MB-435 melanoma, 16%; in the experiment on SW-620 colon, -33.2% (active); in the experiment with MCF7 breast, 3.93% (active); in the experiment with HCT-116 colon it was -77.3% (active). Also, the results for the growth in the experiment on HCC-2998 colon and in the experiment with KM12 colon were 16.9% and -12.6% (active), respectively.
`O=C(Nc1cccc(-n2cc(-c3ccncc3)c(-c3cc(O)cc(Cl)c3)n2)c1)Nc1ccc(Cl)c(Cl)c1`: the growth was -5.53% (active) in the experiment with T-47D breast; 0.544% (active) in the experiment on BT-549 breast; -33.3% (active) in the experiment on MDA-MB-435 melanoma; -33.8% (active) in the experiment on SW-620 colon; 2.74% (active) in the experiment on MCF7 breast; -57.3% (active) in the experiment on HCT-116 colon. Also, the growth in the experiment with HCC-2998 colon was 0.568% (active); with KM12 colon it was 2.26% (active).
For `N#Cc1c(-c2ccccc2)cc(-c2ccccc2)n(CCCCC(=O)O)c1=O`, the growth with T-47D breast was 103%; in the experiment with BT-549 breast, 91%; in the experiment with MDA-MB-435 melanoma, 59.4%; in the experiment on SW-620 colon it was 90.9%; in the experiment with MCF7 breast, 78.2%; with HCT-116 colon, 93.3%. Also, the growth with HCC-2998 colon was 95.6%; in the experiment with KM12 colon, 79.7%.
Consider `COc1ccc(N2CCN(CC(=O)N3CCN(c4nnc(-c5ccc(Cl)cc5)c(-c5ccc(Cl)cc5)n4)CC3)CC2)cc1`, for which the growth in the experiment on T-47D breast was 31.6%; in the experiment on BT-549 breast, 66.1%; in the experiment on MDA-MB-435 melanoma it was 57.5%; with SW-620 colon, 69.2%; with MCF7 breast, 37.3%; in the experiment with HCT-116 colon, 29.2%. For the same molecule, the values for the growth in the experiment with HCC-2998 colon and with KM12 colon were 51% and 44.7%, respectively.
In the case of `COC(=O)[C@H](Cc1cnc[nH]1)NC(=O)[C@@H](NC(=O)Nc1cc(C(F)(F)F)cc(C(F)(F)F)c1)C(C)C`, the growth with T-47D breast was -63.5% [100 µM] (active); in the experiment on BT-549 breast it was -90.7% [100 µM] (active); with MDA-MB-435 melanoma, -91.1% [100 µM] (active); in the experiment on SW-620 colon, -48.2% [100 µM] (active); in the experiment on MCF7 breast, -53.1% [100 µM] (active); with HCT-116 colon, -89.5% [100 µM] (active). Further, the values for the growth with HCC-2998 colon and in the experiment with KM12 colon were -82.2% [100 µM] (active) and -94.6% [100 µM] (active), respectively.
As for `COc1ccc(-c2nc3sc4c(c3c(=O)[nH]2)CCCCCC4)cc1`, the growth with T-47D breast was 64.2%; in the experiment on BT-549 breast, 75.3%; in the experiment on MDA-MB-435 melanoma, 2.83% (active); in the experiment with SW-620 colon, 29%; with MCF7 breast, 54.1%; in the experiment on HCT-116 colon it was 33.9%. The growth in the experiment with HCC-2998 colon is 80.9%; in the experiment on KM12 colon, 34.8%.
For the molecule `Nc1ccc(N=Nc2ccccc2)cc1[N+](=O)[O-]`, the growth in the experiment on T-47D breast was 59.8%; in the experiment on BT-549 breast it was 85.4%; with MDA-MB-435 melanoma, 101%; in the experiment with SW-620 colon, 93.1%; with MCF7 breast it was 24.1%; with HCT-116 colon, 91.4%. The growth was 103% in the experiment on HCC-2998 colon and 53.2% in the experiment with KM12 colon.
Take `COc1ccc(C2CC(c3ccc4c(c3)OCO4)=NN2C=O)cc1` (stereo not drawn): the growth is 99.2% with T-47D breast; 89.1% in the experiment with BT-549 breast; 110% in the experiment on MDA-MB-435 melanoma; 104% in the experiment with SW-620 colon; 98.6% with MCF7 breast; 96.4% in the experiment with HCT-116 colon. The growth with HCC-2998 colon was 102%; in the experiment with KM12 colon, 105%.
Consider `CC(=O)Nc1cc(C(c2ccccc2)c2ccccc2)cc(C(c2ccccc2)c2ccccc2)c1C`, for which the growth with T-47D breast is 24.9%; in the experiment on BT-549 breast, 55.5%; with MDA-MB-435 melanoma, 63.9%; with SW-620 colon, 52%; with MCF7 breast, 41.3%; in the experiment on HCT-116 colon, 8.02% (active). Also, the figures for the growth in the experiment with HCC-2998 colon and with KM12 colon were 64.9% and 50.5%, respectively.
With `CN(C)CCCNc1nn2c(=O)c3ccccc3nc2c2ccccc12`, the growth in the experiment on T-47D breast is 92.5%; in the experiment on BT-549 breast, 75.6%; with MDA-MB-435 melanoma it was 74.7%; in the experiment on SW-620 colon, 57.9%; with MCF7 breast it was 26.7%; with HCT-116 colon, 25.2%. For the same molecule, the growth was 70.6% in the experiment on HCC-2998 colon and 66.1% in the experiment on KM12 colon.
Take `C[C@]12CC[C@H](O)CC1=CC[C@@H]1[C@@H]2CC[C@]2(C)C(c3cccnc3)=CC[C@@H]12`: the growth is 55.6% with T-47D breast; 59.5% with BT-549 breast; 19.8% in the experiment on MDA-MB-435 melanoma; 72.7% with SW-620 colon; 61.4% with MCF7 breast; 58.7% with HCT-116 colon. Moreover, the growth in the experiment with HCC-2998 colon was 74.6%; with KM12 colon it was 52.8%.
In the case of `O=C(O)CCC(=O)OC[C@@H](NC(=O)C(Cl)Cl)[C@H](O)c1ccc([N+](=O)[O-])cc1`, the growth in the experiment with T-47D breast was 95%; in the experiment on BT-549 breast, 89.6%; with MDA-MB-435 melanoma, 101%; in the experiment with SW-620 colon, 108%; in the experiment with MCF7 breast it was 97.2%; in the experiment on HCT-116 colon it was 92.3%. The results for the growth in the experiment with HCC-2998 colon and in the experiment with KM12 colon were 100% and 103%, respectively.
For `O=C1c2cccc3c([N+](=O)[O-])ccc(c23)C(=O)N1CCCCl`, the growth in the experiment with T-47D breast was -48.4% [100 µM] (active); in the experiment on BT-549 breast, -98.2% [100 µM] (active); in the experiment with MDA-MB-435 melanoma, -89.3% [100 µM] (active); in the experiment with SW-620 colon, -44.4% [100 µM] (active); in the experiment with MCF7 breast, -65.5% [100 µM] (active); in the experiment with HCT-116 colon, -90.6% [100 µM] (active). Besides, the growth was -91.9% [100 µM] (active) with HCC-2998 colon and -81.3% [100 µM] (active) in the experiment with KM12 colon.
Regarding `O=c1ncc(-c2ccc(C(F)(F)F)cc2)c(NC2CCCCCC2)[nH]1`, the growth in the experiment with T-47D breast is 32.5%; in the experiment on BT-549 breast, 72.7%; in the experiment on MDA-MB-435 melanoma, 45.3%; with SW-620 colon, 46.5%; in the experiment with MCF7 breast, 40.4%; with HCT-116 colon, 39.1%. Also, the growth in the experiment on HCC-2998 colon was 98.1%; in the experiment on KM12 colon, 33.4%.
